Here are results for 14 molecules from PubChem BioAssay.

For orientation: inhibition means the drop in the measured response relative to a control, in per cent.

Activity calls are given as the source filed them.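 How the source made its calls, unless noted: active means NADPH fluorescence slope more negative than the mean of all samples by about 3 SD, 99.7% confidence; inactive means the rest.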

A short description of test [1]: inhibitors of TNFa-induced NFkB p65 translocation, primary screen, imaging, HUVEC, MLSMR starter and 10KST1 sets (AID 438;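 active means inhibition above 20% together with a positive visual image hit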;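 further: compound added about 3h40 before a 20 min TNFalpha stimulation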;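 on inhibition: signal is the nuclear over cytoplasmic p65 intensity ratio per well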). Particulars: HUVEC TNFa-induced p65 nuclear translocation; cell count: measured here: nuclei count (cytotoxicity indicator), at 2.08 µM; inhibition: at 2 µM, stronger effect = higher value, 0% TNFa-plus-vehicle, 100% no-TNFa wells.
A short description of test [2]: inhibitors of mutant huntingtin aggregation, primary screen, imaging, exon1htt(103Q)mCFP cells, high-content imaging (AID 483;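 active means visual image review flags a hit and inhibition of aggregation exceeds 20%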;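 further: compound exposure lasted 3 days before fixation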;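 on nuclei count: percent of the per-plate median nuclei count of sample wells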). Particulars: exon1htt(103Q)mCFP cell line, aggregate imaging, at 2 µM; inhibition of aggregation: stronger effect = higher value; nuclei count: measured here: cell count, toxicity.
The nature of test [3]: inhibitors of E-selectin induction by TNFa, primary screen, imaging, HUVEC, immunofluorescence, MLSMR starter and 10KST1 sets (AID 487;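 active means visually confirmed hit in the image check and inhibition above 20%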;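 on inhibition: signal is fraction of cell area covered by stained E-selectin grains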;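 on nuclei count: 100% = median nuclei count of all wells on the same plate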). Particulars: HUVEC TNFalpha-induced E-selectin immunofluorescence imaging, at 2 µM; inhibition: stronger effect = higher value; nuclei count: measured here: cell number, toxicity.
The target of test [4] is Voltage-gated potassium channel subunit beta-2 (Rattus norvegicus) (UniProt P62483). Kind of test: KvBeta enzyme negative modulators, primary screen, biochemical, NADPH fluorescence (AID 622;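 active means fluorescence slope higher than the sample average by over 3 SD, cut at about -0.22 in these data, passing the limit was not always enough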;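 further: slope of raw intensity against log time taken from 70 to 1610 s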). Particulars: recombinant KvBeta, 4-cyanobenzaldehyde reduction, at 10 µM, stronger effect = higher value.
For test [5] the target is unchanged. Nature of the test: KvBeta positive modulators, primary screen, biochemical, NADPH fluorescence (AID 623).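 Further: fluorescence intensity change per second fitted from 20 to 320 s.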 Particulars: Recombinant KvBeta, NADPH fluorescence decrease slope, 10 min; at 10 µM; stronger effect = lower value.
Test [6] has as its target Alpha-2C adrenergic receptor (Homo sapiens) (UniProt P18825). Kind of test: modulators of alpha2C/GIRK thallium flux, primary screen, cell-based, HEK293 alpha2C/GIRK1/2 (AID 624;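 active means fluorescence slope after compound addition differing from the mean of all screened samples at 99.7% confidence, in either direction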;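 further: slope of fluorescence ratio to pre-addition baseline per second over 15 to 24 s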). Particulars: thallium flux BTC fluorescence, at 10 µM, actives lie on both sides.
Test [7] is described as follows: inhibitors of Sendai virus-induced IRF3 signaling, primary screen, TLR/RLR signaling modifier project, cell-based, Sendai virus stimulus, luciferase, 10K MLSCN set (AID 602276;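 active means inhibition at or above 50% at 10 µM; inactive means inhibition below 50%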;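 further: firefly luciferase from ISG56 promoter only with Renilla not read in this screen; 0% = Sendai virus plus DMSO and 100% = medium plus DMSO without virus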). Particulars: HEK293 RL24 IRF3 luciferase reporter, at 10 µM, stronger effect = higher value.
Test [8] can be described thus: inhibitors of poly I:C-induced TLR3 signaling, primary screen, cell-based, poly I:C stimulus, luciferase, 10K MLSCN set (AID 602277;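 active means inhibition of the reporter signal at or above 50%; inactive means inhibition below 50%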). Particulars: HEK293-TLR3 RL24 IRF3 luciferase reporter, at 10 µM, stronger effect = higher value. In general terms: In a reporter assay the amount or activity of a reporter protein is the signal.

Chain of Voltage-gated potassium channel subunit beta-2 (Rattus norvegicus) (P62483 whole entry, looked up): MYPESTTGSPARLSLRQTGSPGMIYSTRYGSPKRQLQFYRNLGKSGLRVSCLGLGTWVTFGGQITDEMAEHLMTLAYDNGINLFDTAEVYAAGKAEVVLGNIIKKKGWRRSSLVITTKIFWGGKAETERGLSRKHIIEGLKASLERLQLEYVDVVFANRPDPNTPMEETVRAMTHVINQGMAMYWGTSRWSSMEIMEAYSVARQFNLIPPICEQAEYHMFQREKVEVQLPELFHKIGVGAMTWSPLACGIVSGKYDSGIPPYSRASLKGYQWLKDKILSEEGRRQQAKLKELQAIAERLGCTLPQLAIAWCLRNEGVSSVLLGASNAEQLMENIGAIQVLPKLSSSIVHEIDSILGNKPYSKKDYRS
Chain of Alpha-2C adrenergic receptor (Homo sapiens) (P18825 whole entry, looked up): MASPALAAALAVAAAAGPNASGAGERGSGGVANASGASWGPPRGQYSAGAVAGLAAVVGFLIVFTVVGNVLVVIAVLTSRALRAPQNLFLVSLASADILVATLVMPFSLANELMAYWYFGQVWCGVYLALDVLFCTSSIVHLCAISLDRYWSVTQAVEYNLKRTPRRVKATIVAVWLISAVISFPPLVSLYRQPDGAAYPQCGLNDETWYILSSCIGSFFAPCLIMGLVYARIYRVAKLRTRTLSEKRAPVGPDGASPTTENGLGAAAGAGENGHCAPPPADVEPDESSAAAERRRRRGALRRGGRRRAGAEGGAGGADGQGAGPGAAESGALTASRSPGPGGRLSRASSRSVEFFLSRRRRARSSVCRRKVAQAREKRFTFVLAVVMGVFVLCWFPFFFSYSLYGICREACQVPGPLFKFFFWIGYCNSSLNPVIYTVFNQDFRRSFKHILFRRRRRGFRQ

On to `NC(=O)c1cccc2c1C(=O)N(C1CCCCC1)C2`, for which, in test [1], the cell count is 836. Also, the inhibition is -0.6% (inactive) in test [1], -26.1% (inactive) in test [3], 5.66% (inactive) in test [7] and 24.7% (inactive) in test [8]. For the same molecule, in test [2], the inhibition of aggregation is -14.1% (inactive). Further, the values for the nuclei count in test [2] and in test [3] were 91.2% and 117%, respectively. The fluorescence slope in test [4] was -0.569 (inactive). Further, in test [5], the NADPH fluorescence slope was -1.8e-05 (inactive). Besides, in test [6], the slope is 0.00605 (inactive).
As for `Cn1c(=O)c2c(nc(NCc3ccccc3)n2CCCc2ccccc2)n(C)c1=O`, in test [1], the cell count came to 759. The inhibition in test [1] is -1.6% (inactive); in test [3], -77.1% (inactive); in test [7], 16.3% (inactive); in test [8], 26.8% (inactive). In addition, the inhibition of aggregation in test [2] is 5.6% (inactive). The nuclei count was 101% in test [2] and 121% in test [3]. Further, in test [4], the fluorescence slope was -0.521 (inactive). In addition, the NADPH fluorescence slope in test [5] is -1.3e-05 (inactive). In test [6], the slope is 0.00474 (inactive).
Take `CCOc1ccc(OCCCCN(C)C)cc1`: the cell count in test [1] is 386. Further, the inhibition is 1.8% (inactive) in test [1], -111% (inactive) in test [3], 8.3% (inactive) in test [7] and 27.7% (inactive) in test [8]. Further, the inhibition of aggregation in test [2] is 5.3% (inactive). Besides, the nuclei count in test [2] came to 110%; in test [3], 104%. Moreover, in test [4], the fluorescence slope is -0.299 (inactive). The NADPH fluorescence slope in test [5] is -6.7e-06 (inactive). In test [6], the slope was 0.00564 (inactive).
Turning to `CCOC(=O)c1ccc(NS(=O)(=O)c2cccc3nsnc23)cc1`, in test [1], the cell count was 387. The inhibition in test [1] is -6.2% (inactive); in test [3] it was -63.9% (inactive); in test [7] it was -5.26% (inactive); in test [8] it was 0.648% (inactive). Moreover, the inhibition of aggregation in test [2] was 18.9% (inactive). The figures for the nuclei count in test [2] and in test [3] were 83.1% and 104%, respectively. For the same molecule, the fluorescence slope in test [4] is -0.409 (inactive). The NADPH fluorescence slope in test [5] is 4.3e-05 (inactive). Moreover, in test [6], the slope is 0.00792 (inactive).
Turning to `CCOc1cc(C2CC(=O)N3CN(C4CCCCC4)CSC3=C2C#N)ccc1O` (centres undefined), the cell count in test [1] is 818. Also, the inhibition in test [1] was 2.3% (inactive); in test [3], -31.4% (inactive); in test [7], 11.2% (inactive); in test [8], 19.8% (inactive). Further, the inhibition of aggregation in test [2] was -24.4% (inactive). Further, the nuclei count is 114% in test [2] and 110% in test [3]. For the same molecule, in test [4], the fluorescence slope is -0.607 (inactive). In test [5], the NADPH fluorescence slope is 1.8e-05 (inactive). In test [6], the slope is 0.00576 (inactive).
In the case of `COc1ccccc1C(=O)Nc1ccc(S(=O)(=O)N2CCCC2)cc1`, the cell count in test [1] was 676. Besides, the inhibition in test [1] is 2.2% (inactive); in test [3], -22.4% (inactive); in test [7], 8.65% (inactive); in test [8], -0.301% (inactive). The inhibition of aggregation in test [2] is 7.3% (inactive). In addition, the nuclei count came to 114% in test [2] and 108% in test [3]. The fluorescence slope in test [4] is -0.584 (inactive). In test [5], the NADPH fluorescence slope is -2.5e-05 (inactive). In addition, the slope in test [6] was 0.0037 (inactive).
On to `COc1ccccc1NC1=NC(c2ccc(Cl)cc2)N=C(N)N1` (centres undefined), for which, in test [1], the cell count was determined as 395. Moreover, the inhibition in test [1] is 5.2% (inactive); in test [3] it was -308% (inactive); in test [7], 29.3% (inactive); in test [8], 49.9% (inactive). The inhibition of aggregation in test [2] was -17.1% (inactive). The nuclei count in test [2] was 35.1%; in test [3], 124%. Moreover, in test [4], the fluorescence slope was -0.299 (inactive). Also, the NADPH fluorescence slope in test [5] was -4.5e-05 (inactive). Further, the slope in test [6] is 0.0046 (inactive).
For `c1ccc(Nc2ccccc2Nc2ccccn2)nc1`, the cell count in test [1] worked out at 306. The inhibition was 4.4% (inactive) in test [1], 8.5% (inactive) in test [3], 13% (inactive) in test [7] and 25% (inactive) in test [8]. The inhibition of aggregation in test [2] was 21.6% (inactive). Also, the nuclei count in test [2] came out at 88.1%; in test [3], 90.5%. Also, the fluorescence slope in test [4] is -0.379 (inactive). The NADPH fluorescence slope in test [5] was -5.3e-06 (inactive). In addition, the slope in test [6] was 0.00758 (inactive).
Take `N#CC1=C(N)SC(N)=C(C#N)C1c1ccc(C(F)(F)F)cc1`: the cell count in test [1] is 520. The inhibition was -1.5% (inactive) in test [1], -69.1% (inactive) in test [3], -1.4% (inactive) in test [7] and -49.4% (inactive) in test [8]. In test [2], the inhibition of aggregation is -11.9% (inactive). In addition, the figures for the nuclei count in test [2] and in test [3] were 114% and 187%, respectively. The fluorescence slope in test [4] was -0.472 (inactive). Also, in test [5], the NADPH fluorescence slope was 2.9e-05 (inactive). The slope in test [6] was 0.00688 (inactive).
As for `Cc1ccc(-c2cc(C(=O)Nc3cc(C)on3)c3ccccc3n2)c(C)c1`, in test [1], the cell count was 688. The inhibition in test [1] was 1.1% (inactive); in test [3] it was -17.5% (inactive); in test [7], 10.5% (inactive); in test [8], 38.8% (inactive). The inhibition of aggregation in test [2] is 11.6% (inactive). Besides, the results for the nuclei count in test [2] and in test [3] were 111% and 115%, respectively. Also, the fluorescence slope in test [4] is -0.543 (inactive). The NADPH fluorescence slope in test [5] is -4.3e-05 (inactive). The slope in test [6] was 0.00596 (inactive).
In the case of `CCOC(=O)/C(C#N)=C(/C)c1ccc(OC)cc1`, in test [1], the cell count was 323. The inhibition in test [1] was -9.6% (inactive); in test [3], -50.1% (inactive); in test [7], 5.07% (inactive); in test [8], -13.7% (inactive). The inhibition of aggregation in test [2] is -28.9% (inactive). Further, the nuclei count in test [2] and in test [3] was 120% in each case. For the same molecule, the fluorescence slope in test [4] is -0.515 (inactive). Besides, in test [5], the NADPH fluorescence slope is -4.3e-06 (inactive). In addition, the slope in test [6] is 0.00405 (inactive).
Regarding `CC(=O)Nc1c(O)nc(SCC(=O)Nc2nnc(CC(C)C)s2)[nH]c1=O`, the cell count in test [1] was found to be 780. For the same molecule, the inhibition in test [1] is -3.3% (inactive); in test [3] it was -41% (inactive); in test [7] it was -9.44% (inactive); in test [8] it was -13.3% (inactive). In test [2], the inhibition of aggregation is 0% (inactive). The nuclei count was found to be 114% in test [2] and 104% in test [3]. For the same molecule, in test [4], the fluorescence slope is -0.541 (inactive). Besides, the NADPH fluorescence slope in test [5] was 1.8e-05 (inactive). Besides, the slope in test [6] is 0.00412 (inactive).
For the molecule `COC(=O)Cn1c(=O)c2c(nc(Br)n2CC(=O)OC)n(C)c1=O`, the cell count in test [1] was found to be 640. In addition, the inhibition was 6.7% (inactive) in test [1], 24.8% (inactive) in test [3], 9.82% (inactive) in test [7] and 7.4% (inactive) in test [8]. The inhibition of aggregation in test [2] is -0.4% (inactive). The results for the nuclei count in test [2] and in test [3] were 103% and 101%, respectively. Further, the fluorescence slope in test [4] was -0.406 (inactive). Besides, the NADPH fluorescence slope in test [5] is -1.4e-05 (inactive). The slope in test [6] was 0.00483 (inactive).
With `O=C(Nc1cccc(C(F)(F)F)c1)c1ccco1`, the cell count in test [1] came out at 580. The inhibition in test [1] was -5.4% (inactive); in test [3], -33.8% (inactive); in test [7], -7.21% (inactive); in test [8], -42.6% (inactive). In addition, the inhibition of aggregation in test [2] is 4.3% (inactive). Besides, the nuclei count in test [2] was 113%; in test [3] it was 99.3%. Besides, in test [4], the fluorescence slope is -0.617 (inactive). In addition, the NADPH fluorescence slope in test [5] is -5.6e-05 (inactive). The slope in test [6] was 0.00406 (inactive).
